The values below come from PubChem BioAssay (Tox21).

Molecules are shown by their SMILES. Inconclusive results are not listed. Entries that show only a call come without a potency. Active and inactive are the calls of the source. Calls come from the whole dose curve; as a rule, active = well fitted cell-killing curve with a large enough effect in the repeat runs; inconclusive = weak or mixed curves, or effect the other way; inactive = flat fitted curve, though single readings scatter.

A short description of the test: qHTS assay to identify small molecule antagonists of the androgen receptor (AR) signaling pathway using the MDA cell line in the presence of 0.5 nM R1881 - cell viability counter screen (AID 1259242). Note: nearly all actives have a fitted effect of over 45% in size. The note with it: MDA-kb2 viability, CellTiter-Fluor protease fluorescence, 16 h; series mostly up to 92.4 µM; viability change, negative = cytotoxic: at the top concentration. The source says: U.S. Tox21 Program National Center for Advancing Translational Sciences [NCATS] NIH Chemical Genomics Center [NCGC] U.S. Environmental Protection Agency [EPA] National Institutes of Environmental Health Sciences [NIEHS] National Toxicology Program [NTP] U.S. Food and Drug Administration [FDA] Tox21 Assay Overview: Androgen receptor (AR) is an important member of the nuclear receptor family. Its signaling plays a critical role in AR-dependent prostate cancer and other androgen related diseases. Considerable attention has been given in the past decades to develop methods to study and screen for the environmental chemicals that have the potential to interfere with metabolic homeostasis, reproduction, developmental and behavioral functions. Therefore AR binding assay for screening androgen antagonists can be used to identify potential endocrine disruptors. MDA-kb2 cells (from ATCC, deposited by Wilson et al.) were used to screen for AR inhibitors against Tox21 compound libraries. These cells are human breast carcinoma cells that were stably transfected with a luciferase reporter gene under control of the MMTV promoter that contains response elements for both androgen receptor (AR) and glucocorticoid receptor (GR). The current screening for identification of AR inhibitors against Tox21 libraries used lower concentration of (0.5 nM) R1881 as a stimulator. The cytotoxicity of the Tox21 compound libraries against MDA-kb2 cell line was tested by measuring live-cell protease activity using CellTiter-Fluor assay in the same wells.
Tox21 Assay Protocol Summary: MDA-kb2 cells (cells cultured without CO2) were dispensed at 3,000 cells/well in 4 uL of culture medium into white wall/solid-bottom 1536-well plates (Corning Life Sciences, Corning, NY) using a Multidrop Combi (ThermoFisher Scientific, Waltham, MA) dispenser. After the assay plates were incubated at a 37C and 0% CO2 for 5 hr, 23 nL of compounds dissolved in DMSO, positive controls or DMSO only was transferred to the assay plate by a Pintool station (Kalypsys, San Diego, CA). The transfer of compounds was followed by the addition of 1 uL of 0.5 nM (final concentration) agonist (R1881)/culture medium using a Flying Reagent Dispenser (FRD, Aurora Discovery, San Diego, CA). The plates were incubated at 37C and 0% CO2 for 16 hr. For cytotoxicity assay, 1 uL of CellTiter-Fluor reagent (Promega Corporation, Madison, WI) was added to each well using the FRD and after 30 min incubation at 37C and 0% CO2, The fluorescence intensity was measured using ViewLux plate reader (PerkinElmer, Shelton, CT).
On to `COc1ccc([C@@H]2CC(=O)c3c(O)cc(O[C@@H]4O[C@H](CO[C@@H]5O[C@@H](C)[C@H](O)[C@@H](O)[C@H]5O)[C@@H](O)[C@H](O)[C@H]4O)cc3O2)cc1OC`, for which the Potency result was “inactive”.

In the case of `C[Si](C)(C)N[Si](C)(C)C`, the Potency result was “inactive”.

In the case of `NC(=O)c1ncn([C@@H]2O[C@H](CO)[C@@H](O)[C@H]2O)n1`, the Potency result is “inactive”.

As to `c1cnc2c(c1)ccc1cccnc12`, the “viability change, negative = cytotoxic” value is -30.4% (inactive).

As to `C=CC(C)(C)C`, the Potency result was “inactive”.

`CCCCCNCCCCC`: the Potency entry was “inactive”.

As to `CCc1cccc(O)c1`, the Potency result was “inactive”.

In the case of `CC(C)=CCC/C(C)=C/C=O`, the Potency entry is “inactive”.

`OCCOCCOCCOCCOCCO`: the Potency entry is “inactive”.

Consider `CCn1cc(C(=O)O)c(=O)c2cc3c(cc21)OCO3`, for which the Potency result is “inactive”.

For the compound `CCOC(=O)CC(=O)OCC`, the Potency result is “inactive”.

For `Cc1ccc(C(C)C)cc1`, the Potency result is “inactive”.

For `C[n+]1ccn(CCO)c1`, the Potency entry was “inactive”.

As for `Nc1cccc(C(F)(F)F)c1`, the Potency entry was “inactive”.

Take `Cc1cc(C)cc(O)c1`: the Potency entry is “inactive”.

As for `C=CC(=O)NCOCCCC`, the Potency result was “inactive”.

In the case of `Cc1ccc([N+](=O)[O-])cc1N`, the Potency result is “inactive”.

With `Cc1cc(C)c(O)c(C)c1`, the Potency entry was “inactive”.

With `CCCCCCCC(=O)O`, the Potency result is “inactive”.

On to `CC(O)CNCC(C)O` (stereo not given), for which the Potency result is “inactive”.

As for `Cc1ccccc1C=O`, the Potency entry was “inactive”.

Consider `CN=C(NC#N)NCCSCc1nc[nH]c1C`, for which the Potency entry is “inactive”.

`O=C1O[C@H]([C@H](O)CO)C(O)=C1O`: the Potency entry is “inactive”.

Take `CC1(C)C(=O)N(Cl)C(=O)N1Cl`: the Potency entry is “inactive”.

Turning to `CC(=O)OCc1ccc2c(c1)OCO2`, the Potency entry was “inactive”.

Take `CCCCC(=O)O`: the Potency entry was “inactive”.

As for `CN1CCCC1=O`, the Potency result was “inactive”.

On to `OC1CCCCC1`, for which the Potency entry is “inactive”.

For `O=C1OC(=O)c2c(Cl)c(Cl)c(Cl)c(Cl)c21`, the Potency result is “inactive”.

Turning to `CCc1cccc(CC)c1N`, the Potency result was “inactive”.

On to `Cc1ncc(CO)c(CO)c1O`, for which the Potency result was “inactive”.

As for `COc1cc(NC(=O)CC(C)=O)c(OC)cc1Cl`, the Potency entry is “inactive”.

`CC/C(C)=N/O`: the Potency entry was “inactive”.

For the compound `OCC(O)CS` (stereo not given), the Potency entry was “inactive”.

For `NC(=O)NC(N)=O`, the Potency result was “inactive”.

In the case of `NCCNCCNCCN`, the Potency entry is “inactive”.

Turning to `Cc1ccc(Cl)cc1`, the Potency result was “inactive”.

As for `COc1ccccc1[N+](=O)[O-]`, the Potency result was “inactive”.

As for `C=C1C[C@]23C[C@@]1(O)CC[C@H]2[C@@]12C=C[C@H](O)[C@@](C)(C(=O)O1)[C@H]2[C@@H]3C(=O)O`, the Potency entry is “inactive”.

`Clc1cccc(Cl)c1NC1=NCCN1`: the Potency result is “inactive”.
